PTHR1 ag: qHTS for PTHR1 Agonists: Primary Screen | Parathyroid hormone/parathyroid hormone-related peptide receptor (Homo sapiens), Q03431 | HEK293 GP2 PTHR1 cells, GloSensor cAMP luminescence, 1 h | Potency, µM (top dose mostly 115 µM), hits mostly activators | hit rate 0.075% among 410,000 | AID 743266, 2014; further: nearly all actives have a fitted effect of over 55% in size
Target sequence (Q03431 whole entry, looked up): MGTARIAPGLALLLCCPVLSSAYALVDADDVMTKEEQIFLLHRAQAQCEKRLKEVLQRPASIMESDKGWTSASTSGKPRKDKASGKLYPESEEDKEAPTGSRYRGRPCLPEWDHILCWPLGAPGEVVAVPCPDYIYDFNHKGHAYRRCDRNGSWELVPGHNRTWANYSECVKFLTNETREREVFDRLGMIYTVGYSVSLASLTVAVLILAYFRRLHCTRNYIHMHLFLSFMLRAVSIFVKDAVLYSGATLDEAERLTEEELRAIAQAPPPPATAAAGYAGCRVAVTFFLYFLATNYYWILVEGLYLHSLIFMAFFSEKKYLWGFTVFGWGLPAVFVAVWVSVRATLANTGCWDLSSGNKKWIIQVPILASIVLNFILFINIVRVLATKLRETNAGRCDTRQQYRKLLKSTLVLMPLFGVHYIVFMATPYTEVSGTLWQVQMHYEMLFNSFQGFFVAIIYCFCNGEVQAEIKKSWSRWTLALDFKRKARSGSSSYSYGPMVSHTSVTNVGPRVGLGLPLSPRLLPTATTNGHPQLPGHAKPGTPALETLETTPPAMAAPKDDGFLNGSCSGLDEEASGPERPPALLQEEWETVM
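HEK-293-derived GP2 cells expressing PTHR1 and a GloSensor cAMP reporter, 3,000/well, plated overnight, given luciferin plus IBMX (each 0.5 mM as added) for 1 h at 37 °C, then compound for 1 h at 37 °C. Luminescence was read after 15 min at room temperature.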
GLP-1R agonist: qHTS of GLP-1 Receptor Agonists | hit rate 0.007% among 380,000 | Potency, µM (titrated, usually from 45.6 µM), actives largely listed as activators | Glucagon-like peptide 1 receptor (Homo sapiens), P43220 | HEK293 GLP-1R CRE-luciferase, luminescence, 4-6 h; cells express a hypersensitive GLP-1R form
GLP1R cytotox: qHTS of GLP-1 Receptor Inverse Agonists: Cytotox Screen; AID 624418, 2012; Potency, µM (titrated, usually from 38.3 µM), actives largely listed as inhibitors; hit rate 0.13% among 410,000; HEK293 cAMP-luciferase reporter cells, luminescence, 24 h;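 further: loss of luciferase light is scored as toxicity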
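Cells in DMEM/10% Nu serum/1% pen-strep, 1536-well format. Pre-incubated 12 h, dosed with 23 nL compound, incubated a further 24 h. Luciferase detection, 12 min at room temp, luminescence.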
GLP1R inv ag: qHTS of GLP-1 Receptor Inverse Agonists (Inhibition Mode); Glucagon-like peptide 1 receptor (Homo sapiens), P43220; HEK293 GLP-1R CRE-luciferase, luminescence, 24 h; GLP-1R form is constitutively active; Potency, µM (top dose mostly 38.3 µM), actives largely listed as inhibitors; hit rate 1.6% among 410,000; AID 624417, 2012; further: nearly all actives have a fitted effect of over 55% in size
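Readout was luciferase luminescence, measured 12 min after detection reagent at room temperature. Beforehand, GLP-1R reporter HEK293 cells had sat 12 h, then received compounds for 24 hr at 37 deg C.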
Large screens that a line does not name were inactive. Compounds with a hit are over-represented: about 1.7% of the library has one in this group of screens. The call rests on the fitted dose curve; in most records, active means well fitted curve in the direction sought with a large enough effect; inconclusive means small, poorly fitted or top-dose-only effect, or another doubt; inactive means no such curve, though single readings can be large; an effect the other way counts as inactive or inconclusive.

Cc1ccc(C(=O)c2sc(Nc3ccc(F)cc3)nc2N)c(C)c1	GLP1R inv ag 5µM (no result: GLP-1R agonist)
Cc1ccc(Nc2nc(N)nc(CCl)n2)cc1	GLP1R inv ag inconclusive
CN[C@H](CC(C)C)C(=O)N[C@H]1C(=O)N[C@@H](CC(N)=O)C(=O)N[C@H]2C(=O)N[C@H]3C(=O)N[C@H](C(=O)N[C@H](C(=O)O)c4cc(O)cc(O)c4-c4cc3ccc4O)[C@H](O)c3ccc(c(Cl)c3)Oc3cc2cc(c3O[C@@H]2OC(CO)[C@@H](O)[C@H](O)[C@H]2O[C@H]2C[C@](C)(N)[C@H](O)[C@H](C)O2)Oc2ccc(cc2Cl)[C@H]1O (some centres not stated)	none (no result: PTHR1 ag, GLP1R cytotox, GLP1R inv ag)
CC1=NNC(=O)/C1=C\c1cn(-c2ccccc2)nc1-c1cccs1	GLP1R cytotox 7.9µM, GLP1R inv ag inconclusive
Cc1ccccc1NC(=O)c1sc2nc(N3CCOCC3)c3c(c2c1N)CCCC3	GLP-1R agonist inconclusive
O=C(NC1CCN(Cc2ccccc2)C1)c1cc(COc2ccc(F)cc2F)on1 (configuration not stated)	GLP1R inv ag inconclusive
COc1ccccc1CN(C)CC(=O)NC(=O)NC1CCCCC1	GLP1R inv ag 4.5µM
O=C(NCc1ccccc1)C(c1ccc(C(F)(F)F)cc1)n1c(=O)c(-c2cc3ccccc3[nH]2)nc2ccccc21 (configuration not stated)	GLP1R inv ag 4.5µM (no result: GLP-1R agonist)
Cc1ccc(C)c(N2CCN(S(=O)(=O)c3ccc(-c4cnc(C5CC5)o4)cc3)CC2)c1	GLP1R inv ag inconclusive (no result: GLP-1R agonist)
CN(C)CCNC(C(=O)Nc1cc(Cl)cc(Cl)c1)c1ccccc1 (configuration not stated)	GLP1R inv ag inconclusive
O=C(NC1CCCC1)C(c1ccco1)N(C(=O)c1ccco1)c1ccccc1 (configuration not stated)	none
COC(=O)C1=CN(c2ccc3c(c2)OCO3)C(N)=C(C#N)C1c1ccccc1 (configuration not stated)	GLP1R inv ag inconclusive (no result: GLP-1R agonist)
CCN(CC)S(=O)(=O)c1ccc(NC(=O)CCc2c(C)nc3cc(-c4ccc(Cl)cc4)nn3c2C)cc1	none (no result: GLP-1R agonist)
CCn1ccnc1CN(C)Cc1cn[nH]c1-c1ccc(OC)c(F)c1	GLP1R inv ag 10µM
Cc1ccccc1S(=O)Cc1ccc(C(=O)N2CCN(c3cccc(C)c3C)CC2)o1 (configuration not stated)	GLP1R inv ag 1.12µM (no result: GLP-1R agonist)
Cc1ccc(C)c(N2CCN(C(=O)c3ccccc3Br)CC2)c1	GLP1R inv ag inconclusive
CC(C(=O)Nc1ccc(C#N)cc1)N1CCN(C(=O)C2CC2)CC1 (configuration not stated)	none
CCOC(=O)N1CCC(N(CCN(C)C)C(=S)Nc2cc(Cl)ccc2C)CC1	GLP1R cytotox inconclusive, GLP1R inv ag 5.6µM
Cc1cccc(C)c1NC(=O)CN(C)C(=O)c1ccccc1Cc1ccccc1	GLP1R inv ag inconclusive
CCCCOc1ccc(C(=O)OC2CC(C)N(C)CC2C)cc1 (configuration not stated)	GLP1R inv ag 3.5µM
CCCC1=Nc2cc(C(=O)NCCc3ccccc3)ccc2Sc2ccc(C)cc21	GLP1R cytotox inconclusive, GLP1R inv ag inconclusive
CCCOC1CCCN(C(=O)c2ccc(OC3CCN(C(=O)COC)CC3)cc2)C1 (configuration not stated)	GLP1R cytotox 10µM, GLP1R inv ag 11µM
O=C1OCCN1C(=O)[C@H]1[C@H](c2ccc(F)cc2)C(c2cccc(Cl)c2)=NN1c1ccc(Br)cc1	GLP1R inv ag 8.9µM
Cc1ccc(C)c(NC(=S)NC(NC(=O)N(C)C)C(Cl)(Cl)Cl)c1 (configuration not stated)	none
Cc1cc(Cl)ccc1NNC(=O)c1c(C)noc1C	GLP1R cytotox inconclusive, GLP1R inv ag 1.4µM
COc1ccc(-c2oc3ncn4nc(-c5ccccc5O)nc4c3c2-c2ccc(OC)cc2)cc1	none (no result: GLP-1R agonist)
Cc1nc2ccccc2nc1N1CCCCC1	none
COc1ccc(C(C(=O)NC2CCCC2)N(C(=O)c2ccoc2C)c2ccccc2)cc1 (configuration not stated)	GLP1R inv ag inconclusive
CC1CCC(C(C)C)C(OC(=O)COC(=O)c2cccn2C)C1 (configuration not stated)	GLP1R inv ag 10µM
Cc1c(C(=O)NCc2ccc(F)cc2)oc2ccc(S(=O)(=O)N3CCCCC3)cc12	GLP1R inv ag 10µM (no result: GLP-1R agonist)
CCN(CC)C(=O)c1sc(NC(=O)c2nc3ncccn3n2)c(C(=O)OC)c1C	none (no result: GLP-1R agonist)
O=C(CCCSc1nc(-c2ccco2)cc(C(F)(F)F)n1)Nc1ccc2c(c1)OCO2	GLP1R inv ag 10µM
CCOc1ccc(-c2n[nH]c(C)c2-c2ccccc2OC)c(O)c1	GLP1R cytotox inconclusive, GLP1R inv ag 5.01µM
Cc1ccc(Cc2nc3ccccc3n2C(CCc2ccccc2)c2nc3ccccc3[nH]2)cc1 (configuration not stated)	none (no result: GLP-1R agonist)
COc1ccc(C2=NN(c3ccc(C=O)cc3)C(c3ccccc3)C2)cc1 (configuration not stated)	GLP1R inv ag 10µM
Nc1nc(Cl)nc2c1ncn2C1CC(O)C(CO)O1 (configuration not stated)	GLP1R inv ag 5.6µM
Cc1oc(-c2ccc(Cl)cc2)cc1C(=O)NC1CCN(Cc2ccccc2)CC1	GLP1R inv ag inconclusive
CCOc1ccc(CCNC(=O)CSc2nnnn2-c2ccccc2Cl)cc1OCC	none
CCN1CCN(Cc2ccc(NC(=O)c3ccc(C)c(NC(=O)c4c[nH]c5cc(C(F)(F)F)ccc5c4=O)c3)cc2C(F)(F)F)CC1	GLP1R cytotox inconclusive, GLP1R inv ag 10µM
Cc1cc(C)c2oc(-c3ccc(Cl)c(NC(=O)c4cccs4)c3)nc2c1	PTHR1 ag inconclusive
Clc1ccc(-c2noc(CSc3nnc(-c4ccncc4)n3-c3ccccc3)n2)cc1	GLP1R inv ag inconclusive
O=C(CN1C(=O)COc2ccc(S(=O)(=O)N3CCCCC3)cc21)NCc1ccc(Cl)cc1	GLP1R inv ag 10µM
CN(C(=O)COC(=O)c1ccccc1Nc1ccccc1)c1c(N)n(Cc2ccccc2)c(=O)[nH]c1=O	GLP1R inv ag inconclusive
Clc1ccc(-c2nc3ccccn3c2CN2CCCCC2)cc1	GLP1R cytotox inconclusive, GLP1R inv ag 10µM
Fc1ccc(C(NCCc2ccc(Cl)cc2)c2nnc(-c3ccccc3)o2)c(Cl)c1 (configuration not stated)	GLP1R inv ag 10µM (no result: GLP-1R agonist)
COc1ccc(N2CCN(C(=O)c3cc(=O)c4ccc(C)cc4o3)CC2)cc1	none
S=C(NCc1ccccc1)Nc1cccc2ccccc12	GLP1R cytotox inconclusive, GLP1R inv ag 10µM
C=CCNC(=S)N1CCN(c2ncc(C(F)(F)F)cc2Cl)CC1	GLP1R inv ag 8.9µM
COc1ccccc1NC(=O)Nc1ccc(-n2ccc(C(F)(F)F)n2)cc1	GLP1R inv ag 2µM
O=C(NCc1ccccc1)C(c1cccc2ccccc12)n1c(=O)c(-c2cc3ccccc3[nH]2)nc2ccccc21 (configuration not stated)	GLP1R inv ag inconclusive (no result: GLP-1R agonist)

Screens deposited in PubChem by National Center for Advancing Translational Sciences (NCATS).
